Results reported in PubChem BioAssay AID504766 (The Scripps Research Institute Molecular Screening Center, 2011).
The campaign covered roughly 340,000 compounds. About 3,400 (1%) were called active.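 How the source made its calls: active means inhibition above the mean over all tested compounds plus 3 SD (cut at about 4.2% in these data); inactive means the rest.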 The sample as a whole holds a higher share of actives than the screen did.

What follows are molecules tested against Nuclear receptor subfamily 0 group B member 1 (Homo sapiens) (UniProt P51843) (assay: relief of DAX1 transcriptional repression – cell-based, HEK293, Gal4-DAX1, luciferase luminescence, primary screen (AID 504766;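 further: 0% = DAX1-transfected cells with DMSO and 100% = empty-vector control cells with DMSO; inhibition shows as a rise in luminescence from relieved DAX1 repression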)). Details: HEK293 Gal4-DAX1 luciferase reporter, at 6.75 µM, stronger effect = higher value.
Sequence of Nuclear receptor subfamily 0 group B member 1 (Homo sapiens) (P51843 207-470 limits assumed): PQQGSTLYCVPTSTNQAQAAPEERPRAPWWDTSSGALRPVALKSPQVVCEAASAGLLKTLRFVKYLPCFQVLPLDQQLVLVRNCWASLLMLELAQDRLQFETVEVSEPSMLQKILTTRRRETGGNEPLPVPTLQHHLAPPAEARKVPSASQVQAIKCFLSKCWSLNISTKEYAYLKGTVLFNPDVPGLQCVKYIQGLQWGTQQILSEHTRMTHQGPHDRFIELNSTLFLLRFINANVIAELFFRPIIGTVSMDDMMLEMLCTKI
`COc1ccc([C@H]2N[C@]3(CCCN(Cc4ccco4)C3=O)[C@H]3C(=O)N(C)C(=O)[C@@H]23)cc1` was tested, and the inhibition was 0.93% (inactive). With `O=C(NCCN1CCOCC1)C1CCN(S(=O)(=O)c2ccccc2)CC1` the inhibition was 4.19% (inactive). For `CCn1c(SCC(=O)NC2CC2)nnc1-c1ccccc1OC`, the inhibition was 1.22% (inactive). With `OCC1OC(n2cnc3c(N4CCCC4)ncnc32)C(O)C1O` (stereo unspecified) the inhibition was -0.3% (inactive). In the case of `O=C(CN1CCN(c2ccccc2F)CC1)c1ccc2c(c1)OCO2`, the inhibition is reported as -0.06% (inactive). With `O=S(=O)(c1cccc(C(F)(F)F)c1)N1c2ccccc2-n2cccc2C1c1cccnc1` (stereo unspecified) the inhibition was 0.07% (inactive). `CCOC(=O)C[C@H]1c2ccc(C(F)(F)F)cc2S(=O)(=O)N1c1ccccc1` was tested, and the inhibition was 0.49% (inactive). In the case of `O=C(/C=C/c1cnc2ccccc2n1)NC1CCCCCC1`, the inhibition is reported as 4.47% (active). For `COc1ccc(C(C(=O)NC(C)(C)C)N(C(=O)Cn2nnc3ccccc32)c2ccc(C(C)=O)cc2)cc1O` (stereo unspecified), the inhibition was 5.46% (active). With `COc1cccc(OCC(=O)NNC(=O)c2cnccn2)c1` the inhibition was 5.68% (active). `Cc1noc(C)c1S(=O)(=O)N(C)C[C@H]1OCCCC[C@@H](C)Oc2ccc(NC(=O)CCCN(C)C)cc2C(=O)N([C@H](C)CO)C[C@@H]1C` was tested, and the inhibition was 0.48% (inactive). `CN(Cc1ccccc1)C(=O)c1cccc(C(=O)N(C)Cc2ccccc2)c1` was tested, and the inhibition was 0.91% (inactive). For `COc1cc2c(cc1OC)C(=O)NCC(C)(C)O2`, the inhibition was 4.35% (active). For `O=C(OCc1ccccc1)N1CCC2CC1c1ccc(-c3ccc4c(c3)OCO4)cc12` (stereo unspecified), the inhibition was 0.14% (inactive). With `N#CCCN(C(=S)Nc1ccc(Cl)c(Cl)c1)C1CCCCC1` the inhibition was -0.53% (inactive). For `Clc1ccccc1-c1cc(COc2ccc3ccccc3c2)no1`, the inhibition was 4.61% (active). For `N/C(=N\OC(=O)c1ccc([N+](=O)[O-])cc1)c1ccccn1`, the inhibition was 0.14% (inactive). For `CC(C)n1ncc2c(C(=O)N3CCN(Cc4cccs4)CC3)cc(C3CC3)nc21`, the inhibition was -1.38% (inactive). For `CC(OC(=O)c1cccnc1Cl)C(=O)NC1CCCCC1` (stereo unspecified), the inhibition was 2.75% (inactive). For `COc1ccc(C(=O)O/N=C(\N)c2ccccn2)cc1[N+](=O)[O-]`, the inhibition was 4.71% (active). `Cc1ccc2cccc([N+](=O)[O-])c2n1` was tested, and the inhibition was 0.58% (inactive). In the case of `O=C(CC(c1ccccc1)c1ccccc1)NCC(O)c1ccc([N+](=O)[O-])cc1` (stereo unspecified), the inhibition is reported as 0.2% (inactive). `COc1ccc2nc(SCc3ccccc3)nc(C)c2c1` was tested, and the inhibition was 4.59% (active). For `COc1ccccc1C(=O)NC(=S)Nc1ccc(N2CCOCC2)cc1`, the inhibition was 0.43% (inactive). For `COc1ccc(N(CC(=O)Nc2cccc3ccccc23)S(C)(=O)=O)c(OC)c1`, the inhibition was -0.73% (inactive). In the case of `Nc1ccc(C(=O)Nc2ccccc2N)cc1`, the inhibition is reported as 22.7% (active). `Cc1ccccc1OS(=O)(=O)c1cccc([N+](=O)[O-])c1` was tested, and the inhibition was 1.42% (inactive). With `O=S(=O)(Nc1ccc(-n2cnnn2)cc1)c1ccc(Cl)cc1` the inhibition was 0.55% (inactive). With `COc1ccccc1N1CCN(/N=C\C(Br)=C\c2ccccc2)CC1` the inhibition was -0.74% (inactive). In the case of `Nc1cc(C(=O)N2CCN(c3ccccc3Cl)CC2)ccc1N1CC2CC(C1)c1cccc(=O)n1C2` (stereo unspecified), the inhibition is reported as 2.59% (inactive). For `Cc1ccc(NC(=O)c2ccco2)cc1`, the inhibition was 7.13% (active). `Cc1ccc(Cc2c(-c3ccccc3)nc3ccc(Cl)cn23)cc1` was tested, and the inhibition was -0.15% (inactive). For `O=C(Nc1ccc2c(c1)[C@@H]1C[C@@H](CC(=O)N3CCCCC3)O[C@@H](CO)[C@@H]1O2)NC1CCCCC1`, the inhibition was 0.47% (inactive). For `COc1ccc(NC(=O)NCc2ccc3c(c2)OCO3)c(OC)c1`, the inhibition was 0.03% (inactive). `O=S(=O)(c1ccccc1)N1CCc2ccccc21` was tested, and the inhibition was 5.18% (active). For `CCN1CCCC1CNC(=O)c1ccc2c(c1)NC(=O)/C(=C\c1ccccc1F)S2` (stereo unspecified), the inhibition was 1.21% (inactive). With `COc1ccccc1-c1n[nH]nc1C1=CC(=O)CC(C)(C)C1` the inhibition was 1.58% (inactive). In the case of `CCCCN1C(=O)C(CC(=O)NCc2cccs2)CC(C(=O)N2CCOCC2)=C1C` (stereo unspecified), the inhibition is reported as 1.03% (inactive). In the case of `CCCCN(C(C)=O)c1ccc2c(c1)C1CC2CCN1Cc1ccccc1` (stereo unspecified), the inhibition is reported as 1.48% (inactive). For `O=C(c1ccco1)N1CCN(CCOc2ccccc2)CC1`, the inhibition was 3.53% (inactive). `O=[N+]([O-])c1ccc2oc(-c3cccc(O)c3)nc2c1` was tested, and the inhibition was 0.69% (inactive). `CCCN(C(=O)CSc1nnc(N)s1)c1c(N)n(Cc2ccccc2)c(=O)[nH]c1=O` was tested, and the inhibition was -2.02% (inactive). With `CC1CN(C(=S)Nc2ccccc2F)CC(C)O1` (stereo unspecified) the inhibition was -0.08% (inactive). In the case of `CC1C(=O)N(Cc2cn(CC3CCCCC3)nn2)CCS(=O)(=O)N1Cc1ccc(-c2cccc(N(C)C)c2)cc1` (stereo unspecified), the inhibition is reported as 0.14% (inactive). `CCCCN1C[C@H](c2ccc(Br)cc2)[C@@H](CC(=O)Nc2ccc(Br)cc2)C1=O` was tested, and the inhibition was -0.08% (inactive). In the case of `Cc1ccc(NC(=O)N2CCC(O)(c3cccnc3)CC2)cc1`, the inhibition is reported as 4.28% (active). With `C[C@@H]1CN([C@@H](C)CO)C(=O)c2cc(Br)cnc2O[C@@H]1CN(C)C(=O)C1CCCCC1` the inhibition was 1.82% (inactive). For `CC1(C)CC(=O)C(C2c3ccccc3S(=O)(=O)c3ccccc32)C(=O)C1`, the inhibition was 5.54% (active). With `COc1ccc(NC(=O)C(Br)C(C)C)cc1` (stereo unspecified) the inhibition was 1.41% (inactive). For `Cn1nc(N)c2ncc(C(Cl)(Cl)Cl)nc21`, the inhibition was 0.87% (inactive). `C[C@H]1CN([C@@H](C)CO)C(=O)CCCn2cc(nn2)CO[C@@H]1CN(C)S(=O)(=O)c1cccc(C#N)c1` was tested, and the inhibition was -0.32% (inactive). For `CCN(CC)C(=O)C1=C(C)N(Cc2ccc(OC)cc2)C(=O)C(CC(=O)NCCCCc2ccccc2)C1` (stereo unspecified), the inhibition was -0.34% (inactive). `Oc1ccc(-c2cccc(-c3ccc(O)cc3)c2)cc1` was tested, and the inhibition was 2.72% (inactive). `O=C(CN1CCN(C(=O)c2ccco2)CC1)Nc1ccc(Cl)c(C(F)(F)F)c1` was tested, and the inhibition was -0.99% (inactive). With `COc1ccc(CN2C(=O)C(CC(=O)NCCCCc3ccccc3)CC(C(=O)N3CCOCC3)=C2C)cc1` (stereo unspecified) the inhibition was -0.84% (inactive). With `Cc1snc(SCc2c(F)cccc2Cl)c1C#N` the inhibition was -1.64% (inactive). With `O=C(NNC(=O)c1ccc2ccccc2c1)c1ccc(Cl)cc1` the inhibition was -1.29% (inactive). `COc1ccc(-c2ccc(CN3C(C(C)C)C(=O)N(Cc4cn(CC5CCCCC5)nn4)CCS3(=O)=O)cc2)cn1` (stereo unspecified) was tested, and the inhibition was -0.57% (inactive). For `O=C(Nc1cc(S(=O)(=O)N2CCOCC2)ccc1Cl)c1cc(=O)c2ccccc2o1`, the inhibition was -1.1% (inactive). In the case of `CN(C)/C=C(/C(=O)c1ccc(F)cc1)S(=O)(=O)c1ccc(F)cc1`, the inhibition is reported as 7.15% (active). With `Cc1cc(N=Nc2ccc3ccccc3c2)ccc1O` the inhibition was 4.42% (active). In the case of `CC(=O)c1ccccc1NC(=O)COC(=O)C1COc2ccccc2O1` (stereo unspecified), the inhibition is reported as 0.71% (inactive). With `O=C1NC(Cc2ccccc2)c2nc3ccc(Br)cc3c(=O)n2-c2cc3ccccc3cc21` (stereo unspecified) the inhibition was 0.19% (inactive). For `Cc1cc(C(F)(F)F)c(C#N)c(SCC(=O)NC2CC2)n1`, the inhibition was -0.39% (inactive). For `O=C(c1ncn2c1c(=O)[nH]c1ccccc12)N1CCc2ccccc2C1`, the inhibition was -0.1% (inactive). With `O=C(O)C1CCCN1c1nc(Cl)ccc1[N+](=O)[O-]` (stereo unspecified) the inhibition was -0.69% (inactive). For `C[C@H]1Cn2cnc(C(=O)N[C@@H](Cc3c[nH]c4ccccc34)C(=O)OC(C)(C)C)c2C(=O)N1`, the inhibition was 0.77% (inactive). In the case of `OCCC1CN(Cc2ccccc2-c2ccco2)CCN1Cc1ccsc1` (stereo unspecified), the inhibition is reported as -0.73% (inactive). With `Cn1c(CNc2nc(-c3ccccc3)cs2)nnc1SCC(=O)c1ccccc1` the inhibition was -1.22% (inactive). In the case of `COc1ccc(CN2C(=O)C(CC(=O)NCCN3CCOCC3)CC(C(=O)N(C(C)C)C(C)C)=C2C)cc1` (stereo unspecified), the inhibition is reported as -0.44% (inactive). `N#Cc1c(NC(=O)C2CC(Cl)=CCC2C(=O)O)sc2c1CCCCC2` (stereo unspecified) was tested, and the inhibition was -0.39% (inactive). In the case of `C[C@H]1CN([C@@H](C)CO)C(=O)c2cc(Br)cnc2O[C@H]1CN(C)S(=O)(=O)c1cccs1`, the inhibition is reported as 0.93% (inactive). With `CCN(CC(=O)Nc1ccc(NC(C)=O)cc1)C(=O)C1CC(=O)N(c2ccc3c(c2)OCCO3)C1` (stereo unspecified) the inhibition was 0.46% (inactive). With `Cn1c(=O)n(C)c2cc(C(=O)Nc3ccc(Br)cc3)ccc21` the inhibition was 4.79% (active). `CC(=O)Nc1cccc(C(=O)OCN2C(=O)c3ccccc3C2=O)c1` was tested, and the inhibition was 0.92% (inactive). In the case of `Cc1c(NC(=O)COC(=O)/C=C/c2cccc(F)c2)c(=O)n(-c2ccccc2)n1C`, the inhibition is reported as -0.66% (inactive). In the case of `Cc1ccc(S(=O)(=O)N2CCCCC2)cc1NC(=O)CCNC(=O)c1ccccc1Cl`, the inhibition is reported as 0.48% (inactive). In the case of `CCOC(=O)c1cn[nH]c1NC(=S)Nc1ccccc1`, the inhibition is reported as 6.19% (active). In the case of `CCOC(=O)CSc1nccc(N(C)C)c1C#N`, the inhibition is reported as 0.68% (inactive). `COc1cc(SC)ccc1C(=O)NCCOc1ccccc1Cl` was tested, and the inhibition was 4.52% (active). For `Cc1cn([C@H]2C[C@H](O)[C@@H](CNC(=O)[C@H](N)Cc3cccnc3)O2)c(=O)[nH]c1=O`, the inhibition was 0.07% (inactive). For `Cc1ccc(N2CC(C(=O)Nc3ccc(S(=O)(=O)N4CCCC4)cc3)CC2=O)cc1C` (stereo unspecified), the inhibition was -0.34% (inactive). In the case of `CCn1c(CSCc2c(Cl)cccc2Cl)n[nH]c1=S`, the inhibition is reported as -0.93% (inactive). For `C#CCN(C[C@@H]1[C@@H](OC(=O)NC2CC2)[C@@H](OC(=O)NC2CC2)Cn2c(=O)ccc(=O)n21)S(=O)(=O)c1ccc(C)cc1`, the inhibition was -0.06% (inactive). With `CC(Sc1ccc(S(=O)(=O)N2CCN(C)CC2)cn1)C(=O)NC1CCCC(C)C1C` (stereo unspecified) the inhibition was 0.86% (inactive). For `COc1ccc(NC(=S)NCCNC(C)=O)cc1`, the inhibition was 4.78% (active). For `Cc1cc(NC(=O)c2cc3ccccc3o2)no1`, the inhibition was 0.08% (inactive). `FC(F)(F)c1ccnc(Oc2ccc(C3=NCCS3)cc2)c1` was tested, and the inhibition was 6.14% (active). With `CCOC(=O)C(NC(C)=O)C(=O)Nc1ccc(OC)cc1` (stereo unspecified) the inhibition was 1.97% (inactive). With `COc1ccc(-c2csc(Nc3cccc(C)n3)n2)cc1OC` the inhibition was 3.01% (inactive). In the case of `N#Cc1ccc(OCC(=O)Nc2nc(-c3ccccn3)cs2)cc1`, the inhibition is reported as -0.76% (inactive).
